Source: PubChem
Rows were chosen to be rich in hits. Some 7.3% of all compounds tested hit in one or more screens of this group.
AmpC detergent: qHTS Inhibitors of AmpC Beta-Lactamase (assay with detergent); 370,000 compounds, 0.041% hits; Potency, µM (top dose mostly 114 µM), for inactives: top-dose activity change, negative = inhibition, hits mostly inhibitors; P00811; AmpC hydrolysis of nitrocefin, absorbance 480 nm, 0.01% Triton; AID 485294, 2010;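 note: potency is the fitted concentration of half-maximal effect; 0% = no-compound wells and -100% = no-enzyme wells; nearly all actives have a fitted effect of over 25% in size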
Target sequence (P00811 whole entry, looked up): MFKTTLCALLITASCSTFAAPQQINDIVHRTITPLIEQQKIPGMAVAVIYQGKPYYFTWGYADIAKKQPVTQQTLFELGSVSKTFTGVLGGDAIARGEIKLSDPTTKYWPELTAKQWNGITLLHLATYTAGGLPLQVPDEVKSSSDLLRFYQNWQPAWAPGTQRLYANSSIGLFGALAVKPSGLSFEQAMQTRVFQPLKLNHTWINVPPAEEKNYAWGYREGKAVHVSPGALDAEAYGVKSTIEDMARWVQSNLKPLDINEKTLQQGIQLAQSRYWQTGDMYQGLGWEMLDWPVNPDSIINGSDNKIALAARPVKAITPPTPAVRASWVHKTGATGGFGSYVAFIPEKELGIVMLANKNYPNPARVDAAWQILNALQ
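20 mM phosphate pH 7.0 + 0.01% (detergent screen) or 0.0001% Triton X-100; 5.3 nM AmpC reagent; cpd preinc 15 min RT; nitrocefin (800 uM stock) to start; A480 q20 s × 4 min; Activity was normalised to no-enzyme and no-compound control wells.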
AmpC no deterg: qHTS Inhibitors of AmpC Beta-Lactamase (assay without detergent); 330,000 compounds, 0.52% hits; Potency, µM (series often up to 57.1 µM), for inactives: at the top dose activity change, negative = inhibition, usual class: inhibitors; AmpC nitrocefin hydrolysis, absorbance 480 nm, 0.0001% Triton; P00811; AID 485341, 2010;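 note: potency is the fitted concentration of half-maximal effect; plate controls were no compound for no effect and no enzyme for full effect; nearly all actives have a fitted effect of over 20% in size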
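20 mM phosphate pH 7.0 + 0.01% (detergent screen) or 0.0001% Triton X-100; 5.3 nM AmpC reagent; cpd preinc 15 min RT; nitrocefin (800 uM stock) to start; A480 q20 s × 4 min; Activity was normalised to no-enzyme and no-compound control wells.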
HCV inh: qHTS Assay for Inhibitors of Hepatitis C Virus (HCV). 340,000 compounds, 3.4% hits. Huh7.5.1 HCVcc-Cre infection, luciferase reporter, 44 h. Potency, µM (titrated, usually from 41.8 µM), inactives show at the top dose activity change, negative = inhibition, most hits filed as inhibitors; note: potency is the fitted concentration of half-maximal effect
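Compounds are dispensed onto cells plated 4 h earlier at 1,000 per well, with HCVcc-Cre virus (about 0.5 moi) added next. Following 44 h of culture, luminescent signal is measured for 15 sec after 15 min with substrate at room temperature.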
HCMV inh: qHTS Assay for inhibitors of the human cytomegalovirus (HCMV); HFF cells, HCMV-luciferase reporter, 72 h; active compounds read low; activity change, negative = inhibition, % at 57.5 µM; 410,000 compounds, 4.5% hits; in the data active = activity change below about -60%; inconclusive = no clear call, values can overlap the other calls; inactive = above about -39%
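Two-dose cell screen: HFF monolayers treated with compounds and infected with luciferase-expressing HCMV at 1 PFU/cell, 72 h at 37C, then lysed for luciferase measurement.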
FMDV inh: High Throughput Screening for Foot and Mouth Disease Virus Antivirals; FMDV antiviral cell-based qHTS; Potency, µM (series often up to 57.9 µM), inactives show at the top dose activity change, negative = inhibition, usual class: inhibitors; 410,000 compounds, 1.2% hits; calls by dose curve; tested in HEK293T cells; note: read-out not given here; potency is the fitted concentration of half-maximal effect; nearly all actives have a fitted effect of over 45% in size
* hit, by the source's call; ? = inconclusive; . = no result shown; [ ] = remark or other dose. Unless noted, calls come from the whole dose curve; as a rule, active = well fitted curve in the direction sought with a large enough effect; inconclusive = small, poorly fitted or top-dose-only effect, or another doubt; inactive = no such curve, though single readings can be large; an effect the other way counts as inactive or inconclusive. Unless noted, % is set by controls: 0 for no effect and ±100 for the full control effect.

SMILES | AmpC detergent | AmpC no deterg | HCV inh | HCMV inh | FMDV inh
Oc1ccc(COC2CCCC2)c2cccnc12 | ? | -7% | . | . | .
O=C(Nc1ccc(C(=O)N2CCOCC2)cc1)C1CCC1 | . | . | -2%[8.37 µM] | -13 | -15%
O=C(O)Cc1sc(Nc2ccccc2Cl)nc1-c1ccccc1 | -5% | . | . | -61* | 32%
Cc1cc(NC(=O)c2ccccc2F)cc(C)c1OCC(=O)N1CCOCC1 | 2% | -2% | -2% | -98* | 16%
CCOc1ccc2oc(-c3ccccc3)c(C(=O)N(C)C)c2c1 | 1% | 98% | ? | -62* | .
COC(=O)[C@@H]1CCCN1Cc1ccc2c(c1)CN(Cc1cccn1-c1ccc(Cl)cn1)CCO2 | . | . | . | . | -2%
O=[N+]([O-])c1cc(/C=N\Nc2nc(-c3ccccc3)cs2)ccc1O | 6% | 25µM* | -8% | -11 | 20%
CCc1cccc(CC)c1NC(=O)/C(C#N)=C/c1ccccc1C(F)(F)F | 5% | -20% | 11µM* | -103* | 25µM*
O=C(COC(=O)/C=C/c1ccccc1[N+](=O)[O-])NCc1ccco1 | . | -19% | 4% | 3 | 3%
